Measured values taken from ChEMBL document CHEMBL1157539, “Thousands of chemical starting points for antimalarial lead identification” (Nature, 2010).

How the values were obtained:
Type in all cases: functional
[1] = system: Plasmodium falciparum; experiment: GSK_TCMDC: Inhibition of Plasmodium falciparum 3D7 in whole red blood cells, using parasite LDH activity as an index of growth. Test compounds present at 2uM
[2] = system: Plasmodium falciparum; experiment: GSK_TCMDC: Inhibition of Plasmodium falciparum Dd2 in whole red blood cells, using parasite LDH activity as an index of growth. Test compounds present at 2uM
[3] = system: HepG2; experiment: GSK_TCMDC: Percent inhibition of human HepG2 cell line. Test compounds present at 10uM.

| Structure (SMILES) | Inhibition [1] [%] | Inhibition [2] [%] | Inhibition [3] [%] |
| --- | --- | --- | --- |
| CCCCCCCc1c2c(C)c(C(=O)OCC)nc-2cc2n1CC(C)=C2C.Cl | 89 | 10 | 11 |
| CC(C)Sc1nc2c(c(=O)n1Cc1ccco1)C1(CCCC1)Cc1ccccc1-2 | 98 | 10 | 8 |
| CCCCCCCC1CCN(C[C@H](O)c2ccnc3ccc(OC)cc23)CC1.O=C(O)C(=O)O | 94 | 81 | 23 |
| CCCN1CCCN(Cc2cccc(NC(=O)c3ccc(-c4ccccc4)cc3)c2)CC1.O=C(O)C(F)(F)F | 92 | 15 | 34 |
| CCCCNCc1ccc(-c2nc(CN(Cc3ccc(Cl)c(Cl)c3)C(=O)CN(C)C)cs2)cc1.O=C(O)C(F)(F)F | 100 | 51 | 36 |
| COc1ccccc1-n1c(-c2ccc3ccccc3c2)csc1=NC(=O)c1ccccc1 | 93 | 79 | 0 |
| Cc1cc(-c2ccc(CN3Cc4ccccc4C3)cc2)ccc1S(=O)(=O)NCCN1CCCC1.O=C(O)C(F)(F)F | 94 | 10 | 49 |
| O=C(CSc1nnc(-c2ccccc2Br)[nH]1)c1c[nH]c2ccccc12 | 100 | 95 | 7 |
| COc1ccccc1CN1CCC(NC(=O)c2ccc(-c3cccc(C(F)(F)F)c3)s2)CC1.O=C(O)C(F)(F)F | 85 | 12 | 83 |
